Common to all, as to assay type: functional
Test [1] has as its system Plasmodium falciparum. Put plainly: GSK_TCMDC: Inhibition of Plasmodium falciparum 3D7 in whole red blood cells, using parasite LDH activity as an index of growth. Test compounds present at 2uM.
In test [2] the test system is Plasmodium falciparum. Put plainly: GSK_TCMDC: Inhibition of Plasmodium falciparum Dd2 in whole red blood cells, using parasite LDH activity as an index of growth. Test compounds present at 2uM.
The test system of a further test is HepG2. The experiment in a line: GSK_TCMDC: Percent inhibition of human HepG2 cell line. Test compounds present at 10uM.

Data on 29 molecules can be found in ChEMBL document CHEMBL1157539, “Thousands of chemical starting points for antimalarial lead identification” (Nature, 2010).

For the molecule `Cc1ccc(S(=O)(=O)NC2=NC(=N)N(OCc3ccc(Cl)c(Cl)c3)C(C)(C)N2)cc1`, the results for the Inhibition in the test on Plasmodium falciparum [1], with Plasmodium falciparum [2] and with HepG2 were 88%, 0% and 0%, respectively.
As to `CCN(CC(C)O)C(=O)c1ccc(-c2cccc(-c3nc4cccc(C)c4[nH]3)c2)cc1` (configuration not stated), the figures for the Inhibition in the test on Plasmodium falciparum [1], in the test on Plasmodium falciparum [2] and in the test with HepG2 were 100%, 32% and 28%, respectively.
For `CC(=NO)C1=C(O)C(c2ccccc2)N(c2ccccc2)C1=O` (configuration not stated), the Inhibition worked out at 99% with Plasmodium falciparum [1], 23% in the test on Plasmodium falciparum [2] and 12% in the test with HepG2.
For `Clc1ccccc1CN1CCC(NCc2cccc(-n3ccnc3)c2)CC1.O=C(O)C(F)(F)F` the same measures were 100%, 43% and 6%.
For `CC1(C)Cc2c([nH]c3ccccc23)C(CCCCCCCCC2=NC(C)(C)Cc3c2[nH]c2ccccc32)=N1.Cl`, in that order: 99%, 88% and 100%.
For `COc1cccc(NC(=O)c2cc([N+](=O)[O-])ccc2NC(=O)CN2CCc3ccccc3C2)c1` the same measures were 100%, 37% and 5%.
`CC(CN1CCN(C)CC1)C(=O)Nc1cccc(-c2ccc(-c3nc4ccccc4[nH]3)s2)c1` (configuration not stated): the figures for the Inhibition in the test on Plasmodium falciparum [1], with Plasmodium falciparum [2] and in the test with HepG2 were 97%, 59% and 2%, respectively.
For `O=C(NC1CCN(Cc2ccccc2)CC1)c1csc2nc(-c3ccc(Cl)cc3)cn12`, in that order: 98%, 14% and 19%.
Turning to `Cl.O=C(NCc1ccc(C(=O)N2CCC(N3CCCCC3)CC2)cc1)c1cc(-c2cccc(C(F)(F)F)c2)ccc1O`, the Inhibition with Plasmodium falciparum [1] is 100%; in the test with Plasmodium falciparum [2], 58%; in the test on HepG2 it was 0%.
Take `COc1cc(C=CC(=O)N2CCC(CCN3CCC(c4c[nH]c5ccccc45)CC3)CC2)cc(OC)c1`: the Inhibition in the test with Plasmodium falciparum [1] stood at 92%; with Plasmodium falciparum [2], 23%; in the test with HepG2 it was 39%.
For `CC(C)COc1ccc(Cl)cc1Cc1ccc(-c2nc3cc(N4CCN(C)CC4)ccc3[nH]2)o1.Cl`, in that order: 100%, 41% and 6%.
For `CCCCCC1c2[nH]c3ccccc3c2CCN1C(=O)OCc1ccccc1` (configuration not stated) the same measures were 93%, 68% and 3%.
For `O=C(/C=C/c1ccc(Cl)c(Cl)c1)NCCCCCCN1CCCN(C(=O)Nc2ccc(Cl)c(C(F)(F)F)c2)CC1` the same measures were 100%, 24% and 25%.
Regarding `COC(=O)c1cccc(CNCc2cccc(-c3cccc(-c4nc5cc(F)ccc5[nH]4)c3)c2)c1.O=C(O)C(F)(F)F`, the values for the Inhibition in the test on Plasmodium falciparum [1], in the test with Plasmodium falciparum [2] and with HepG2 were 100%, 52% and 27%, respectively.
For `NC1CCN(Cc2ccc(-c3ccc(-c4nc5cc(F)ccc5[nH]4)s3)cc2)C1.O=C(O)C(F)(F)F` (configuration not stated) the same measures were 100%, 98% and 32%.
For `CN1CCN(C(C(=O)NCc2cc(Cl)cc(Cl)c2)c2ccc(NC(=O)Nc3ccccc3)cc2)CC1.O=C(O)C(F)(F)F` (configuration not stated) the same measures were 98%, 43% and 23%.
As for `COc1cc2ncnc(Nc3ccc(OCc4ccccc4Br)c(Cl)c3)c2cc1OC.Cl`, the results for the Inhibition in the test on Plasmodium falciparum [1], in the test on Plasmodium falciparum [2] and in the test on HepG2 were 96%, 6% and 25%, respectively.
For `O=C(Cn1c(SCc2cccc(F)c2F)cc(=O)c2ccccc21)N(CCn1ccnc1)Cc1ccc(-c2ccc(C(F)(F)F)cc2)cc1` the same measures were 100%, 94% and 20%.
Turning to `Cl.NC(=O)c1cccc(Nc2nccc(Nc3ccc(Oc4cccc5ccccc45)cc3)n2)c1`, the Inhibition in the test on Plasmodium falciparum [1] is given as 94%; with Plasmodium falciparum [2], 22%; in the test on HepG2, 0%.
For `COc1ccc(NC(=O)NC2CCN(CCCCCNC(=O)/C=C/c3ccc(Cl)c(Cl)c3)CC2)cc1` the same measures were 96%, 1% and 5%.
For `Cc1cccc(C(=O)Nc2ccnc(N(C)CCCN(C)Cc3cccc(O)c3)c2)c1.O=C(O)C(F)(F)F`, in that order: 94%, 71% and 27%.
For `CCOc1cccc2nc(NCCCNCc3ccc(Cl)c(Cl)c3)cc(NCCCNCc3ccc(Cl)c(Cl)c3)c12` the same measures were 98%, 58% and 96%.
In the case of `CCC(NC(=O)c1ccccc1NC(=O)c1ccc(C)cc1)C(=O)OC` (configuration not stated), the Inhibition in the test on Plasmodium falciparum [1] stood at 95%; in the test with Plasmodium falciparum [2] it was 86%; in the test on HepG2 it was 0%.
For `CN(C)CCOc1ccc(-n2c(-c3nonc3N)nc3cncc(-c4ccc(F)cc4)c32)cc1`, in that order: 97%, 7% and 10%.
For `Cc1cccc2nc(C3CCN(CC4CCN(C(=O)/C=C/c5ccc(Cl)c(Cl)c5)CC4)CC3)[nH]c12`, in that order: 100%, 79% and 46%.
With `COc1ccccc1C(C)NCC(=O)Nc1ccccc1Sc1ccccc1` (configuration not stated), the values for the Inhibition in the test with Plasmodium falciparum [1], in the test with Plasmodium falciparum [2] and with HepG2 were 89%, 7% and 0%, respectively.
As for `CCC(C)NCc1c(O)ccc2c(CNC(C)CC)c(O)ccc12.Cl` (configuration not stated), the Inhibition with Plasmodium falciparum [1] is on record as 100%; in the test with Plasmodium falciparum [2], 31%; in the test on HepG2, 14%.
For `Cl.O=S(=O)(Nc1ccc2nccc(N3CCNCC3)c2c1)c1ccc2c(Cl)cccc2c1`, in that order: 100%, 2% and 11%.
For `CCCCN(CCCC)CCNC(=O)c1cc(OC(F)(F)F)ccc1O`, in that order: 93%, 90% and 8%.
